Shown are actives, neighbours in structure and some others; about 21% of the full set was active somewhere.
Shiga toxin inh: A qHTS for Small Molecule Inhibitors of Shiga Toxin; Vero cells, Shiga toxin protein synthesis inhibition reporter; inhibition, % at 38.7 µM; actives 9.2% (n = 290,000); AID 2315, 2010; in the data active means inhibition mostly above about 28%, no sharp cut-off; inactive means mostly below about 43%; further: 0% is about no effect
Cycloheximide cs: Cycloheximide Counterscreen for Small Molecule Inhibitors of Shiga Toxin. max response, %. actives 12% (n = 300,000). cell reporter, cycloheximide protein synthesis inhibition counterscreen. AID 2314, 2010; in the data active means max response mostly above about 13%, no sharp cut-off; inactive means mostly below about 14%; further: read at 38.3 µM for the half of the compounds with a filed dose; 0% is about no effect
Pf growth 96h: Primary qHTS for delayed death inhibitors of the malarial parasite plastid, 96 hour incubation; P. falciparum luciferase reporter growth, 96 h; Potency, µM (series often up to 28.7 µM), inactives show at the top dose activity change, negative = inhibition, most hits filed as inhibitors; actives 6.9% (n = 320,000); further: potency means the concentration at half of the fitted maximal effect; on the % scale 0 is the no-effect control and ±100 the full control effect
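Plates of compound plus infected erythrocytes (2% hematocrit, 0.05% parasitemia final) incubate 96 hours, 37 C, 5% CO2. Detection reagent added; reduced luminescence from the parasites' luciferase reporter flags inhibition.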
NS1 function inh: qHTS Assay for Inhibitors of Influenza NS1 Protein Function. Potency, µM (highest dose often 46.1 µM), for the others: top-dose activity, positive = more growth. actives 0.4% (n = 270,000). AID 2326, 2010; calls by dose curve; further: potency means the concentration at half of the fitted maximal effect; actives are rising curves; nearly all actives have a fitted effect of over 50% in size
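Compounds were scored for reversing the slow growth caused by influenza A NS1 in S. cerevisiae, measured by optical density at 600 nm. Assay medium contained 2% galactose at pH 6.0; NS1-free yeast of the same strain were the positive control.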
Pf growth 48h: Primary qHTS for delayed death inhibitors of the malarial parasite plastid, 48 hour incubation. AID 504832, 2011. Potency, µM (doses to about 28.7 µM), for the others: at the top dose activity change, negative = inhibition, hits mostly inhibitors. actives 5.9% (n = 310,000). P. falciparum luciferase growth in erythrocytes, 48 h; further: potency means the concentration at half of the fitted maximal effect; on the % scale 0 is the no-effect control and ±100 the full control effect
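Erythrocytes infected with P. falciparum carrying an integrated firefly luciferase reporter (2% hematocrit, 0.1% parasitemia final) were exposed to compounds in RPMI 1640 with 0.5% Albumax at 37 C, 5% CO2. Growth inhibition was scored as reduced luminescence.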
* marks the source's active call; other numbers are inactive results; [ ] = dose if it differs, or a comment. Unless noted, the call rests on the fitted dose curve; in most records, active means well fitted inhibition curve with a large enough effect; inconclusive means small, poorly fitted or top-dose-only effect, or another doubt; inactive means no such curve, though single readings can be large or run the other way.

Results for COc1ccc(C(=O)NC2=Nc3ccccc3N=C(C)C2c2ccccc2)cc1 (centres undefined) ?
Shiga toxin inh: 189.8*; Cycloheximide cs: 43.6*; Pf growth 96h: inconclusive; NS1 function inh: -1.4%; Pf growth 48h: inconclusive

Results for Cc1ccc(S(=O)(=O)N2CCCCC2)cc1C(=O)OC(C)C(=O)NC1CCCCC1C (centres undefined) ?
Pf growth 96h: 13.1µM*; Pf growth 48h: inconclusive

How did O=C1c2cccnc2C(=O)N1Cc1ccc(S(=O)(=O)N2CCN(c3ccc(Cl)cc3)CC2)cc1 do in these assays?
Shiga toxin inh: -14.3; Cycloheximide cs: 6.3; Pf growth 96h: inconclusive; NS1 function inh: inconclusive; Pf growth 48h: 45.4%

Results for CSc1cccc(NC(=O)c2ccco2)c1 ?
Shiga toxin inh: 107.7*; Cycloheximide cs: 30.5*; NS1 function inh: -109.9%; Pf growth 48h: 85.1%

What do the screens show for `CCCCOc1ccc(-c2nc(SCC(N)=O)n[nH]2)cc1`?
Shiga toxin inh: 47.7; Cycloheximide cs: 33.7*; Pf growth 96h: 186.2%; NS1 function inh: -1.9%; Pf growth 48h: 100.6%

How did COc1ccc(NC(C)=O)cc1NC(=O)c1cccc(S(=O)(=O)N2CCc3ccccc32)c1 do in these assays?
Pf growth 96h: inconclusive; Pf growth 48h: 13.1µM*

How did CC(C)=CC[N+]1(C)CCCCC1 do in these assays?
Shiga toxin inh: -5.9; Cycloheximide cs: 5.4; Pf growth 96h: -27.0%; NS1 function inh: -7.6%; Pf growth 48h: inconclusive

Results for O=C(N/N=C/c1ccc(OC(=O)c2cccc(Br)c2)cc1)c1cccnc1 ?
Shiga toxin inh: 9.5; Cycloheximide cs: -2.4; Pf growth 96h: 2.5%; NS1 function inh: -33.9%; Pf growth 48h: 19.0%

Results for CCCSc1nc2c3c(sc2c(=O)[nH]1)CC(C)(CC)OC3 (centres undefined) ?
Shiga toxin inh: -8.5; Cycloheximide cs: 7.0; Pf growth 96h: 0.5%[5.75 µM]; NS1 function inh: 0.0%; Pf growth 48h: 0.8%

Results for O=C(c1ccc2c(c1)OCO2)N1CCC2(CC1)Oc1ccc(F)cc1C(=O)C21CC(c2ccccc2)=NO1 (centres undefined) ?
Shiga toxin inh: -7.1; Cycloheximide cs: -2.5; Pf growth 96h: inconclusive; NS1 function inh: 9.4%; Pf growth 48h: 13.1µM*

What do the screens show for `Cn1c(NC(=O)C[n+]2cc(-c3ccc(F)cc3)n3c2CCC3)cc(=O)n(C)c1=O`?
Shiga toxin inh: 19.2; Cycloheximide cs: -2.8; Pf growth 96h: 0.586µM*; NS1 function inh: -8.1%; Pf growth 48h: 3.7µM*

What do the screens show for `COCC(=O)N1CCCc2ccccc21`?
Shiga toxin inh: 8.7; Cycloheximide cs: 13.5; Pf growth 96h: 28.7%; NS1 function inh: -3.0%; Pf growth 48h: 16.9%

Results for CC(C)c1ccc(N)c(S(=O)(=O)O)c1 ?
Shiga toxin inh: -8.3; Cycloheximide cs: 1.2; Pf growth 96h: 48.8%; NS1 function inh: 2.6%; Pf growth 48h: 1.2%

What do the screens show for `CC(CC(=O)c1cccs1)CC(=O)c1cccs1`?
Shiga toxin inh: active; Cycloheximide cs: 55.8*; Pf growth 96h: 141.2%; NS1 function inh: -5.8%; Pf growth 48h: 118.9%

What do the screens show for `Cc1cc(=O)oc2c(C)c(OC(C)C(=O)NCc3ccccn3)ccc12` (centres undefined)?
Shiga toxin inh: -15.3; Cycloheximide cs: 7.0; Pf growth 96h: inconclusive; NS1 function inh: 1.2%; Pf growth 48h: inconclusive

What do the screens show for `O=C(OCc1nnc(-c2ccccc2)o1)c1ccc(Br)o1`?
Pf growth 96h: 0.7%; Pf growth 48h: 30.7%

What do the screens show for `CC(C)(C)n1nnnc1C(c1cc2cc3c(cc2[nH]c1=O)OCO3)N1CCN(c2ccccc2)CC1` (centres undefined)?
Shiga toxin inh: -4.2; Cycloheximide cs: -3.5; Pf growth 96h: -20.7%; NS1 function inh: 1.0%; Pf growth 48h: 1.65µM*

Results for Cc1ccc(/C(O)=C2\C(=O)C(=O)N(Cc3cccnc3)C2c2ccccc2[N+](=O)[O-])cc1 (centres undefined) ?
Shiga toxin inh: 83.3*; Cycloheximide cs: 37.3*; Pf growth 96h: 49.5%; NS1 function inh: 13.6%; Pf growth 48h: -10.6%

Assay outcomes (PubChem BioAssay)
